Reference: PubChem BioAssay (NCI)
About 79,000 compounds went through this panel and 15% of them were active in at least one assay; those are over-represented in the sample as a whole. Calls of active or inactive are those of the source. Rule as the data show it: active = growth inhibition above about 70%; inactive = the rest.

Columns and labels:
[1] = NCI Yeast Anticancer Drug Screen. Data for the wt1 strain (AID 149);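 also: 0% = growth of vehicle-treated wt1 cultures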; settings: S. cerevisiae wt1 strain (SPY 50644) growth inhibition, active compounds read high
Procedure, shortened: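 wt1 yeast, compound-treated; % growth inhibition vs vehicle control.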

[2] = NCI Yeast Anticancer Drug Screen. Data for the rad50EPP+ strain (AID 151);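 also: 0% = growth of vehicle-treated control cultures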; settings: S. cerevisiae rad50 mutant strain, active compounds read high
Procedure, shortened: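 Yeast strain carrying rad50 alteration (rad50EPP+) exposed to compounds; growth inhibition measured relative to vehicle-treated controls.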

[3] = NCI Yeast Anticancer Drug Screen. Data for the rad50 strain (AID 155);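 also: 0% = growth of vehicle-only cultures of the same strain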; settings: S. cerevisiae rad50 strain growth inhibition, active compounds read high
Procedure, shortened: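 Genetically altered yeast (DNA repair pathway); compound treatment; growth inhibition vs vehicle ctrl.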

[4] = NCI Yeast Anticancer Drug Screen. Data for the mec2-1 strain (AID 157); settings: S. cerevisiae mec2-1 strain, active compounds read high
Procedure, shortened: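 mec2-1 yeast strain, carrying an alteration in DNA damage repair or cell cycle control, was exposed to compounds; growth inhibition was measured relative to vehicle-treated controls.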

[5] = NCI Yeast Anticancer Drug Screen. Data for the rad14 strain (AID 159);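 also: 0% = growth of vehicle-treated control cultures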; settings: S. cerevisiae rad14 strain growth inhibition, active compounds read high
Procedure, shortened: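 Test compounds were applied to a repair-deficient yeast strain. Its growth was then compared with that of cultures given vehicle alone, and inhibition was expressed relative to those controls.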

[6] = NCI Yeast Anticancer Drug Screen. Data for the sgs1 mgt1 strain (AID 161);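 also: 0% = growth of cultures given vehicle only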; settings: S. cerevisiae sgs1 mgt1 strain, active compounds read high
Procedure, shortened: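 This yeast growth screen uses a strain with defined DNA-repair lesions; compound-treated growth is compared with vehicle-treated growth.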

[7] = NCI Yeast Anticancer Drug Screen. Data for the CLN2oe strain (AID 163);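 also: 0% = growth of vehicle-only control cultures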; settings: S. cerevisiae CLN2oe strain, active compounds read high
Procedure, shortened: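 Yeast cells carrying a defined cell-cycle control alteration were exposed to test compounds. Growth inhibition was scored against vehicle-treated control cultures.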

[8] = NCI Yeast Anticancer Drug Screen. Data for the cln2 rad14 strain (AID 165);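 also: 0% = growth equal to vehicle treated cultures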; settings: S. cerevisiae cln2 rad14 strain, active compounds read high
Procedure, shortened: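 Yeast carrying cln2 and rad14 alterations (cell cycle control and DNA damage repair) were exposed to compounds. Growth inhibition was measured against vehicle-treated controls.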

[9] = NCI Yeast Anticancer Drug Screen. Data for the bub3 strain (AID 167); settings: S. cerevisiae bub3 mutant strain, active compounds read high
Procedure, shortened: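 Yeast carrying a defined mutation is treated with each compound, and growth is compared with that of vehicle-exposed cells to give inhibition.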

[10] = NCI Yeast Anticancer Drug Screen. Data for the wt2 strain (AID 169);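 also: 0% = growth of vehicle-treated yeast cultures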; settings: S. cerevisiae wt2 strain growth inhibition, active compounds read high
Procedure, shortened: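 Yeast cells were exposed to test compounds, and growth inhibition was measured relative to vehicle-treated controls.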

[11] = NCI Yeast Anticancer Drug Screen. Data for the mlh1 strain (AID 171);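 also: 0% = growth of vehicle-treated control cultures of the same strain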; settings: S. cerevisiae mlh1 strain growth inhibition, active compounds read high
Procedure, shortened: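 Yeast carrying a defined genetic alteration in DNA damage repair or cell cycle control were exposed to test compounds. Growth inhibition was measured relative to vehicle-treated controls.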

[12] = NCI Yeast Anticancer Drug Screen. Data for the mlh1 rad18 strain (AID 175); settings: S. cerevisiae mlh1 rad18 strain growth inhibition, active compounds read high
Procedure, shortened: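 Growth inhibition of the yeast strain was measured after compound exposure and expressed relative to vehicle-treated controls. The strain carries defined defects in DNA damage repair.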

[13] = NCI Yeast Anticancer Drug Screen. Data for the rad18 strain (AID 177); settings: S. cerevisiae rad18 mutant growth inhibition, active compounds read high
Procedure, shortened: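 Yeast carrying a defined DNA damage repair alteration were exposed to compounds. Growth inhibition was expressed relative to vehicle-treated controls.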

[14] = NCI Yeast Anticancer Drug Screen. Data for the sgs1 strain (AID 173);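 also: 0% = growth of vehicle-only control cultures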; settings: S. cerevisiae sgs1 mutant, active compounds read high
Procedure, shortened: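 Yeast mutant strains carrying defined defects in DNA damage repair or cell cycle control were exposed to test compounds. Growth inhibition was scored against vehicle-treated controls.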

[15] = at 5.0 µM (retest, dose inferred, filed as 0.5)
[16] = at 50.0 µM (retest, dose inferred, filed as 5.0)

Measured: growth inhibition

CN(C)N1C(=O)SCC(c2ccccc2)(c2ccccc2)C1=O
inactive: [1]; at 1.2 µM -4% | [1]; at 3.7 µM -4% | [1]; at 11.0 µM -3% | [1]; at 33.0 µM 6% | [1]; at 100.0 µM 16% | [2]; at 1.2 µM -2% | [2]; at 3.7 µM 2% | [2]; at 11.0 µM -32% | [2]; at 33.0 µM 4% | [2]; at 100.0 µM 7% | [3]; at 1.2 µM 4% | [3]; at 3.7 µM 7% | [3]; [15] -10% | [3]; at 11.0 µM 8% | [3]; at 33.0 µM 30% | [3]; [16] 61% | [3]; at 50.0 µM 64.8% | [3]; at 100.0 µM 50% | [4]; at 1.2 µM 1% | [4]; at 3.7 µM 1% | [4]; [15] 9% | [4]; at 11.0 µM 2% | [4]; at 33.0 µM 9% | [4]; [16] 43% | [4]; at 50.0 µM 10.2% | [4]; at 100.0 µM 27% | [5]; at 1.2 µM 1% | [5]; at 3.7 µM -3% | [5]; at 11.0 µM -4% | [5]; at 33.0 µM -15% | [5]; at 100.0 µM -19% | [6]; [15] 11% | [6]; [16] 43% | [6]; at 50.0 µM 15.4% | [7]; at 1.2 µM -2% | [7]; at 3.7 µM 7% | [7]; at 11.0 µM 2% | [7]; at 33.0 µM 1% | [7]; at 100.0 µM 2% | [8]; [15] -26% | [8]; [16] 3% | [8]; at 50.0 µM 6.9% | [9]; at 1.2 µM -2% | [9]; at 3.7 µM -1% | [9]; [15] 12% | [9]; at 11.0 µM 12% | [9]; at 33.0 µM 17% | [9]; [16] 60% | [9]; at 50.0 µM 21.6% | [9]; at 100.0 µM 23% | [10]; at 1.2 µM -2% | [10]; at 3.7 µM -3% | [10]; at 11.0 µM -1% | [10]; at 33.0 µM 4% | [10]; at 100.0 µM 11% | [11]; at 1.2 µM -1% | [11]; at 3.7 µM 1% | [11]; at 11.0 µM 1% | [11]; at 33.0 µM 12% | [11]; at 100.0 µM -10% | [12]; [15] 12% | [12]; [16] 29% | [12]; at 50.0 µM 47% | [13]; at 1.2 µM 6% | [13]; at 3.7 µM 5% | [13]; at 11.0 µM 26% | [13]; at 33.0 µM 59%
active: [13]; at 100.0 µM 75%

BrC/C=C/C[P+](c1ccccc1)(c1ccccc1)c1ccccc1
inactive: [1]; at 1.2 µM 4% | [1]; at 3.7 µM 9% | [2]; at 1.2 µM -12% | [2]; at 3.7 µM -14% | [2]; at 11.0 µM -8% | [2]; at 33.0 µM 45% | [3]; at 1.2 µM 7% | [3]; at 3.7 µM 13% | [4]; at 1.2 µM 5% | [4]; at 3.7 µM 12% | [4]; [15] 23% | [4]; [16] 23% | [5]; at 1.2 µM 5% | [5]; at 3.7 µM 7% | [7]; at 1.2 µM -3% | [7]; at 3.7 µM 10% | [8]; [15] 47% | [8]; [16] 47% | [9]; at 1.2 µM -5% | [9]; at 3.7 µM -7% | [9]; [15] 18% | [9]; [16] 18% | [14]; at 1.2 µM 4% | [14]; at 3.7 µM 10% | [12]; [15] 43% | [12]; [16] 43% | [13]; at 1.2 µM 9% | [13]; at 3.7 µM 33%
active: [1]; at 11.0 µM 94% | [1]; at 33.0 µM 98% | [1]; at 100.0 µM 98% | [2]; at 100.0 µM 91% | [3]; [15] 79% | [3]; at 11.0 µM 93% | [3]; at 33.0 µM 98% | [3]; [16] 79% | [3]; at 50.0 µM 90% | [3]; at 100.0 µM 98% | [4]; at 11.0 µM 96% | [4]; at 33.0 µM 98% | [4]; at 50.0 µM 92.9% | [4]; at 100.0 µM 99% | [5]; at 11.0 µM 96% | [5]; at 33.0 µM 99% | [5]; at 100.0 µM 99% | [7]; at 11.0 µM 94% | [7]; at 33.0 µM 98% | [7]; at 100.0 µM 99% | [8]; at 50.0 µM 87.7% | [9]; at 11.0 µM 94% | [9]; at 33.0 µM 98% | [9]; at 50.0 µM 88.7% | [9]; at 100.0 µM 98% | [14]; at 11.0 µM 95% | [14]; at 33.0 µM 98% | [14]; at 100.0 µM 99% | [12]; at 50.0 µM 87.7% | [13]; at 11.0 µM 96% | [13]; at 33.0 µM 98% | [13]; at 100.0 µM 98%
